Bioassay records: PubChem, Broad Institute
IDE exosite FP: displaces the probe from the exo-site of human IDE; purified IDE, FL-6b probe fluorescence polarization; stronger effect = lower value; AID 1259349; P14735; z-score at 20 µM; actives 6.3% (n = 17,000);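 active means z-score of -3 or lower, meaning strong loss of probe binding signal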;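 further: His-tagged human IDE residues 42-1019 made in E. coli with 30 nM FL-6b probe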
Target sequence (P14735 42-1019 limits assumed): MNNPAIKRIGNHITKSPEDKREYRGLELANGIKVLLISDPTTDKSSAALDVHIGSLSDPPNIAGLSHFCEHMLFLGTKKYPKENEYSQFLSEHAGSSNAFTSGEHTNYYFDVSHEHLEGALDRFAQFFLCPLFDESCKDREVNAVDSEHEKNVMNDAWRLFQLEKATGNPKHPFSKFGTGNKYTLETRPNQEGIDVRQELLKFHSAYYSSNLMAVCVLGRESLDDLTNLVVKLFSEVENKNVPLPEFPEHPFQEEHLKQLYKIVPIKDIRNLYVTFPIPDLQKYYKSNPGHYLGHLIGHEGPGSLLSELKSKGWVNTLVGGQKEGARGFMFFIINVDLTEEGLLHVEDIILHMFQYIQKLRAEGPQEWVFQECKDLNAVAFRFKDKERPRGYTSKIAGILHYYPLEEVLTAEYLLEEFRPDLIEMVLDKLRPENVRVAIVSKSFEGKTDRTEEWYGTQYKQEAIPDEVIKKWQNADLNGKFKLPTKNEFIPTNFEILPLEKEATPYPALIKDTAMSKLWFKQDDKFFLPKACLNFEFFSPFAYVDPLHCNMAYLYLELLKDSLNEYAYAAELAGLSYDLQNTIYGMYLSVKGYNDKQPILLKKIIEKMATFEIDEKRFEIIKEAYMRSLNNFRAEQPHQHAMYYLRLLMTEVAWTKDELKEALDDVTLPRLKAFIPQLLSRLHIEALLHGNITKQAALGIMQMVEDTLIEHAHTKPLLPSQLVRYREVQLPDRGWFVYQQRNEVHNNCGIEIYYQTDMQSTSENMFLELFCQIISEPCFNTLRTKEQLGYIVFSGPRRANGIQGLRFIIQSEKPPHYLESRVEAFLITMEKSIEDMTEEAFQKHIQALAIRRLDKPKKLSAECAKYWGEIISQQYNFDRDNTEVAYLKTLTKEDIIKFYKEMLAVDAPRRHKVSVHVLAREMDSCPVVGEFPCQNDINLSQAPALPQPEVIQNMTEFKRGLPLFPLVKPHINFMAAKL
Each line names hits and unclear results; the compound was inactive in the other large screens; ! = repeats disagree. Only a selection was taken, and hits are over-represented in it overall.

N#C[C@H]1[C@H](c2ccc(C#Cc3ccccc3F)cc2)[C@@H](CO)N1C(=O)C1CCC1	none
C[C@@H](O)C#Cc1ccc([C@H]2[C@@H](CO)N3CCCCN(C(=O)c4cccc(F)c4)C[C@@H]23)cc1	none
Cc1ccccc1-c1ccc([C@@H]2[C@@H](CO)N3CCCCN(C(=O)CN4CCOCC4)C[C@@H]23)cc1	IDE exosite FP -8
CCCC#Cc1ccc([C@H]2[C@@H](CO)N(C(C)=O)[C@H]2CNC(=O)C2CC2)cc1	none
CC(C)NC(=O)N1CCCCN2[C@H](C1)[C@@H](c1ccc(C#Cc3ccccc3F)cc1)[C@@H]2CO	IDE exosite FP -5.2
COc1ccc(-c2ccc3n(c2=O)C[C@@H]2[C@@H](CO)[C@H](C(=O)N(C)C)[C@H]3N2Cc2cncnc2)cc1	none
COc1ccccc1C#Cc1ccc([C@@H]2[C@H](C#N)N(C(=O)C3CCCCC3)[C@H]2CO)cc1	IDE exosite FP -6.6
CC(C)NC(=O)N1[C@H](C#N)[C@@H](c2ccc(C#CC3CC3)cc2)[C@@H]1CO	none
Fc1ccccc1CN1[C@@H]2CNC[C@H]1C2c1ccc(-c2ccncc2)cc1 (stereo partly specified)	none
O=C(N[C@H]1C=C[C@@H](CC(=O)N2CCC(Cc3ccccc3)CC2)O[C@@H]1CO)c1cnccn1	none
O=C(CC1CC1)N1CC(=O)N2[C@H](CO)[C@@H](c3ccc(C#Cc4cccc(F)c4)cc3)[C@@H]2C1	none
CCC(=O)N1CCCCN2[C@H](C1)[C@H](c1ccc(-c3ccc(F)cc3)cc1)[C@@H]2CO	none
C[C@H]1CCc2cnnn2COCCNC1=O	none
COc1ccc2c3c([nH]c2c1)[C@H](CO)N(Cc1ccccn1)CC31CN(C(=O)CC2CC2)C1	none
C[C@@H]1CCCCO[C@@H](CN(C)S(=O)(=O)c2cn(C)cn2)[C@@H](C)CN([C@@H](C)CO)C(=O)c2cc(NC(=O)Nc3cccc4ccccc34)ccc2O1	IDE exosite FP -4.2
CO[C@H]1CN(C)C(=O)c2cc(NS(=O)(=O)c3ccc(Cl)cc3)ccc2OC[C@@H](C)N(C(=O)NC(C)C)C[C@@H]1C	none
O=C(c1cnccn1)N1CC(=O)N2[C@H](C1)[C@@H](c1ccc(C#CCc3ccccc3)cc1)[C@@H]2CO	none
COc1ccc(S(=O)(=O)Nc2ccc3c(c2)C(=O)N([C@@H](C)CO)C[C@H](C)[C@H](CN(C)Cc2ccc(C(F)(F)F)cc2)OCCCC[C@H](C)O3)cc1	none
COCC#Cc1ccc([C@H]2[C@H]3CN(C(=O)NC4CCCC4)CCCCN3[C@H]2CO)cc1	none
N#C[C@@H]1[C@@H](c2ccc(C#Cc3ccccc3F)cc2)[C@@H](CO)N1C(=O)C1CC1	none
COCC#Cc1ccc([C@@H]2[C@H]3CN(C(=O)Nc4ccc(F)cc4)CC(=O)N3[C@H]2CO)cc1	none
O=C(c1ccncc1)N1C[C@@H]2N[C@H](C1)C2c1ccc(/C=C/c2ccccc2)cc1 (stereo partly specified)	IDE exosite FP -14!
C[C@@H]1CN([C@@H](C)CO)C(=O)c2cc(C3=CCCCC3)cnc2O[C@H]1CN(C)S(=O)(=O)c1cn(C)cn1	none
CCCNC(=O)N1C[C@@H]2N[C@H](C1)C2c1ccc(-c2cccnc2)cc1 (stereo partly specified)	none
Cc1ccccc1-c1ccc([C@H]2[C@@H](CO)N3CCCCN(C(=O)NC4CCCC4)C[C@H]23)cc1	IDE exosite FP -17
CS(=O)(=O)N1[C@@H](C#N)[C@@H](c2ccccc2-c2ccccc2)[C@@H]1CO	none
O=C(Nc1cccc(F)c1)N1CC(=O)N2[C@@H](CO)[C@H](c3ccc(-c4ccccc4F)cc3)[C@@H]2C1	none
N#C[C@H]1N[C@@H](CO)[C@H]1c1ccccc1	none
C/C=C/c1ccc([C@@H]2[C@@H](CNC(=O)CC3CC3)N(C(=O)CC)[C@H]2CO)cc1	none
CO[C@H]1CN(C)C(=O)c2cc(NC(=O)Nc3c(C)noc3C)ccc2OC[C@@H](C)NC[C@H]1C	none
CC(=O)NC[C@@H]1[C@@H](c2ccc(-c3cccnc3)cc2)[C@H](CO)N1C(=O)C1CCC1	none
COc1ccc2c3c(n(C)c2c1)[C@@H](CO)N(C)CC31CN(C(=O)Nc2c(C)noc2C)C1	none
COc1ccc(S(=O)(=O)Nc2cccc3c2O[C@@H](CN(C)CC2CCCCC2)[C@@H](C)CN([C@@H](C)CO)C3=O)cc1	none
COc1ccc2c3c([nH]c2c1)[C@H](CO)N(C(=O)c1cnccn1)CC31CN(S(=O)(=O)c2ccccc2)C1	none
COc1cccc(S(=O)(=O)N2CCCCN3[C@@H](CO)[C@@H](c4ccc(-c5ccccc5)cc4)[C@@H]3C2)c1	none
CC(C)NC(=O)N1CC(=O)N2[C@H](C1)[C@@H](c1ccc(/C=C/c3ccccc3)cc1)[C@@H]2CO	none
N#C[C@@H]1[C@@H](c2ccc(C#Cc3ccccc3F)cc2)[C@@H](CO)N1C(=O)C1CCCCC1	none
O=C(Nc1ccccc1)N1CC(=O)N2[C@H](CO)[C@H](c3ccc(-c4ccc(F)cc4)cc3)[C@@H]2C1	none
N#C[C@@H]1N[C@H](CO)[C@H]1c1ccc(-c2ccccc2F)cc1	none
COc1ccccc1-c1ccc([C@H]2[C@H](CO)N3CCCCN(C(=O)CN4CCOCC4)C[C@@H]23)cc1	IDE exosite FP -3.2
O=S(=O)(c1cccs1)N1CCCCN2[C@H](CO)[C@H](c3ccc(/C=C/c4ccccc4)cc3)[C@@H]2C1	none
O=C(C[C@H]1CC[C@H]2[C@@H](COC[C@H](O)CN2Cc2cc(F)cc(F)c2)O1)Nc1nccs1	none
CN(C)C(=O)c1cccc(-c2ccc([C@@H]3[C@@H](CO)N(C(=O)C4CCC4)[C@H]3C#N)cc2)c1	none
C/C=C/c1ccc([C@H]2[C@@H](CO)N3C(=O)CN(C(=O)NC4CCCCC4)C[C@@H]23)cc1	none
Cc1cccc(-c2ccc([C@H]3[C@@H](CO)N4CCCCN(S(=O)(=O)c5cccc(C)c5)C[C@@H]34)cc2)c1	none
COc1cc(CN2CC3(CCN(C(=O)c4cccnc4)CC3)c3c([nH]c4cc(OC)ccc34)[C@@H]2CO)cc(OC)c1	IDE exosite FP -4.1
CN(C)C(=O)c1ccc(-c2ccccc2[C@@H]2[C@@H](CO)N(C(=O)C3CCCCC3)[C@H]2C#N)cc1	none
O=C(C1CCOCC1)N1CC(=O)N2[C@H](CO)[C@@H](c3ccc(-c4cccnc4)cc3)[C@@H]2C1	none
Cc1ccccc1-c1ccc([C@H]2[C@H](CO)N3CCCCN(S(C)(=O)=O)C[C@@H]23)cc1	IDE exosite FP -4.6
COc1cccc(C#Cc2ccc([C@@H]3[C@@H](CO)N(C(=O)C4CCOCC4)[C@H]3C#N)cc2)c1	none
COc1ccc(C#Cc2ccc([C@H]3[C@@H](CO)N4C(=O)CN(C(=O)c5cccnc5)C[C@H]34)cc2)cc1	none
Cc1ccccc1-c1ccc(C2[C@@H]3CN(C(=O)Cc4ccncc4)C[C@H]2N3)cc1 (stereo partly specified)	IDE exosite FP -9!
O=C1CN(Cc2ccccc2)C[C@@H]2[C@H](c3ccc(-c4ccccc4)cc3)[C@H](CO)N12	none
CCC(=O)N1CCCCN2[C@H](CO)[C@H](c3ccc(C#Cc4ccccc4F)cc3)[C@@H]2C1	IDE exosite FP -5.9
O=C(NC1CCCCC1)N1CC(=O)N2[C@H](CO)[C@H](c3ccc(/C=C/c4ccccc4)cc3)[C@H]2C1	IDE exosite FP -6.7
N#C[C@@H]1N[C@@H](CO)[C@H]1c1ccc(-c2ccccc2F)cc1	none
